rTrxR1 inhibitor – qHTS Assay for Inhibitors of Mammalian Selenoprotein Thioredoxin Reductase 1 (TrxR1): qHTS | hit rate 1% among 390,000 | Potency, µM (doses to about 114 µM), without a hit: at the top dose activity change, negative = inhibition, hits mostly inhibitors | recombinant rTrxR1, NADPH fluorescence consumption, selenite substrate; further: on the % scale 0 is the no-effect control and ±100 the full control effect; nearly all actives have a fitted effect of over 65% in size
Target sequence (O89049 whole entry, looked up): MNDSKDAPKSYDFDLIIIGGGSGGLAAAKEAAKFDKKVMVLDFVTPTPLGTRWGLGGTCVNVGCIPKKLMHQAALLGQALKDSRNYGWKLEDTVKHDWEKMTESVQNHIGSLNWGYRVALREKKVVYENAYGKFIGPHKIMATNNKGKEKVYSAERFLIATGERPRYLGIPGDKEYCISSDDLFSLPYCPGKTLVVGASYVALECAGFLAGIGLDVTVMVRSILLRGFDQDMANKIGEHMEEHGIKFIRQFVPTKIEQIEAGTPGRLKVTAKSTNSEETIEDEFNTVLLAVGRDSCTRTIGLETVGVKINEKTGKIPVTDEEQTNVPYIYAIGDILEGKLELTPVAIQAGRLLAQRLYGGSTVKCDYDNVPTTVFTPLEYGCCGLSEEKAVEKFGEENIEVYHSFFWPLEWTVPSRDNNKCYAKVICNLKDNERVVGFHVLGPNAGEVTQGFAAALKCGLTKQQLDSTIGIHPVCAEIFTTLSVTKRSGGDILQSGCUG
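Rat TrxR1 (90 nM in the dispensed reagent) was pre-reduced with 400 uM NADPH for 5 min at room temperature, then incubated with compound for 15 min. After 400 uM selenite was added, NADPH fluorescence (Ex 340/Em 450 nm) was followed for 8 min.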
ALOX12 inh – Primary qHTS assay for inhibitors of human arachidonate 12S-lipoxygenase (ALOX12): Round 2; purified 12hLO, xylenol orange hydroperoxide absorbance; Potency, µM (titrated, usually from 108 µM), for inactives: at the highest dose activity change, negative = inhibition, usual class: inhibitors; hit rate 1.1% among 580,000; further: on the % scale 0 is the no-effect control and ±100 the full control effect
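Purified human 12hLO at 150 nM in 25 mM Hepes, 0.01% Triton X-100, pH 7.0, preincubated 15 min at room temperature with compound. Reaction started with 40 uM arachidonic acid, 30 min at room temperature. Hydroperoxide measured by Fe-xylenol orange, 573/405 nm absorbance ratio.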
IDH1 R132H inh – qHTS for Inhibitors of mutant isocitrate dehydrogenase 1 (IDH1): qHTS; Potency, µM (doses to about 76.6 µM), for inactives: at the top dose activity change, negative = inhibition, actives largely listed as inhibitors; Isocitrate dehydrogenase [NADP] cytoplasmic (Homo sapiens), O75874; AID 602179, 2012; IDH1-R132H enzyme, NADPH consumption, diaphorase/resazurin fluorescence; hit rate 0.093% among 390,000; further: on the % scale 0 is the no-effect control and ±100 the full control effect; nearly all actives have a fitted effect of over 65% in size
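IDH1-R132H (0.5 ug/mL dispensed) in pH 7.5 Tris buffer was preincubated 30 min with compound, then given a substrate mix of 0.016 mM NADPH and 2 mM alpha-KG for 80 min at room temperature; remaining NADPH was read by diaphorase/resazurin fluorescence.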
TrxR1 substrate – qHTS Assay for Substrates of Mammalian Selenoprotein Thioredoxin Reductase 1 (TrxR1): qHTS; hit rate 0.01% among 390,000; Potency, µM (doses to about 114 µM), inactives show top-dose activity change, negative = substrate turnover; Thioredoxin reductase 1, cytoplasmic (Rattus norvegicus), O89049; purified TrxR1 substrate turnover, NADPH consumption readout; AID 588456, 2011; further: on the % scale 0 is the no-effect control and ±100 the full control effect; nearly all actives have a fitted effect of over 50% in size
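Rat TrxR1, dispensed at 90 nM, was prereduced with 400 uM NADPH (final) for 5 min at ~22 deg C, then incubated with compound 15 min before 400 uM selenite. A first-read NADPH fluorescence drop versus no-compound background flagged substrates.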
GRP78 ERSR act – qHTS for Inducers of the Endoplasmic Reticulum Stress Response (ERSR) in Human Glioma: qHTS; U87-MG GRP78 promoter luciferase reporter, 16 h; Potency, µM, for the others: at the highest dose activation, actives largely listed as activators; hit rate 0.02% among 420,000; AID 602332, 2012; further: series mostly up to about 76 µM; % of control where 0% means no effect; nearly all actives have a fitted effect of over 35% in size
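Stably transfected U87-MG human glioma cells carrying a GRP78-based luminescent sensor were seeded at 1000 cells/well, pin-dosed with compounds and incubated 16 h. Luciferase reagent was then added, and end-point luminescence was read after 10 min at room temperature.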
Apoferritin bind – qHTS Assay for Identification of Novel General Anesthetics | apoferritin/1-aminoanthracene competitive binding, fluorescence | hit rate 0.074% among 350,000 | Ferritin light chain (Equus caballus), P02791 | Potency, µM (doses to about 77.5 µM), for the others: at the highest dose activity change, negative = displacement, actives largely listed as inhibitors; further: on the % scale 0 is the no-effect control and ±100 the full control effect; nearly all actives have a fitted effect of over 20% in size
Target sequence (P02791 2-175 limits assumed): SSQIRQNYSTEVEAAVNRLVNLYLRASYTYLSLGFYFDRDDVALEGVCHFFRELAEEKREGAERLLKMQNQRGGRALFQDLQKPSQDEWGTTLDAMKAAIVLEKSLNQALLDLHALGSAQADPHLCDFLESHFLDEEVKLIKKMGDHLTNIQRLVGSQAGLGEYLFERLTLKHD
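Read-out: endpoint 1-AMA fluorescence, excitation 380 nm and emission 535 nm, after compounds sit 10 min at room temperature with 10 uM horse-spleen apoferritin in 50% saturated 1-AMA/PBS. Values come from four-parameter Hill fits.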
Numbers without * were called inactive; ? = inconclusive; / = not tested or not shown; ! = not confirmed by another sample; [ ] = remark or other dose. Rows were chosen to be rich in hits. Some 1.7% of all compounds tested hit in one or more screens of this group. The call rests on the fitted dose curve; in most records, active means well fitted curve in the direction sought with a large enough effect; inconclusive means small, poorly fitted or top-dose-only effect, or another doubt; inactive means no such curve, though single readings can be large; an effect the other way counts as inactive or inconclusive. Potency means the concentration at half of the fitted maximal effect.

SMILES	rTrxR1 inhibitor	ALOX12 inh	IDH1 R132H inh	TrxR1 substrate	GRP78 ERSR act	Apoferritin bind
CC(=O)Nc1ccc(C(=O)N2CCC3(CC2)N=C(c2ccc(Br)cc2)NO3)cc1	/	-25.8%	/	/	/	/
C=CCNC(=O)COc1ncnc2ccc(Br)cc12	/	3.8%	/	/	/	/
COc1ccc(NC(=S)N/C(=N/S(=O)(=O)c2ccc(C)cc2)c2ccccc2)cc1	22.4µM*	?	5.8%	-1.7%	5.8%	-9.3%
O=C(c1nnc(CN2CCC(F)(F)CC2)n1-c1cccnc1)N1CCC[C@@H]1C(c1ccccc1)c1ccccc1	/	-18.5%	/	/	/	/
O=C(O)c1cc(-c2cccc3ccccc23)nc2ccccc12	-0.4%	-12.2%	-5.1%	14.7%	-4.1%	6.2%
O=c1oc2ccccc2cc1-c1ccccc1	41.1%	2.4%	-4.6%	36.9%	5.2%	-18.8%
CCCN(CC(=O)Nc1ccccc1OC)Cc1c(O)ccc2ccccc12	?	?	5.9%	1.1%	1.6%	3.7%
CCOC(=O)c1cc(S(=O)(=O)Nc2ccc3c(c2)OCCO3)[nH]n1	/	11.2µM*	/	/	/	/
C=CCNC(=O)c1ccc(-c2ccc([N+](=O)[O-])cc2)o1	10µM*	-2.5%	3.9%	-10.1%[57.1 µM]	2.9%	-16.4%
COc1ccc(/C=C/C(=O)OC(C)C(=O)c2ccc3c(c2)CCC3)cc1OC (centres undefined)	/	-7.0%	/	/	/	/
O=C(Cn1cnc2ccccc2c1=O)N1CCCC1c1ccc2c(c1)OCCCO2 (centres undefined)	/	13.1%	/	/	/	/
CN1C(=O)c2cccn2CC1C(=O)NCCCN1CCCc2ccccc21 (centres undefined)	/	20.9%	/	/	/	/
NC(=O)c1cc(N2C(=O)C=CC2=O)ccc1Cl	1µM*	/	2.0%	7.0%	-3.0%	-12.0%
CCOC(=O)C1Nc2ccccc2C2C(O)C(O)CC12 (centres undefined)	17.8µM*	-25.2%	12.5%	-3.8%	-5.0%	/
Cc1ccc(S(=O)(=O)c2ccc(C)cc2)cc1	-3.4%[57.1 µM]	3.3%	9.0%	4.3%[57.1 µM]	-1.9%	-10.8%
Cc1cc(NC(=O)CCC(=O)N(c2ccc(F)cc2)C(C(=O)NC2CCCC2)c2ccc(C)o2)no1 (centres undefined)	21.5%	-0.1%	-17.8%	2.8%	-0.2%	?
COc1ccc(-c2n[nH]c(=S)n2-c2ccc(C)cc2)cc1	-13.1%	17.8µM*	-3.7%	2.4%	-4.0%	6.7%
O=C(/C=C/c1ccco1)NCC1CCCO1 (centres undefined)	28.2µM*	4.9%	6.3%	-2.1%	0.1%	-9.2%
CN(C)CCC(=O)C(Cc1ccccc1)c1ccccc1 (centres undefined)	0.251µM*	?	-2.5%	0.1%	-17.1%	/
Cc1ccc(S(=O)(=O)NCCC(=O)Oc2ccc3ccc(=O)oc3c2)cc1	56.2µM*	-18.9%	12.3%	94.5%	-3.0%	154.6%
CN(C)c1ccc(C(CNS(=O)(=O)c2ccc(Cl)cc2)N2CCCC2)cc1 (centres undefined)	7.4%[57.1 µM]	?	15.6%	-1.9%[57.1 µM]	-3.3%	2.0%
O=C(Cc1cccc2ccccc12)Nc1cc(Cl)ccc1C(=O)O	15.9%	17.8µM*!	6.4%	4.3%	2.5%	-10.6%
Cc1cccc(N2CCN(C(=O)Cn3ncc4c3-c3cc(C)ccc3OC4)CC2C)c1 (centres undefined)	6.2%	0.0%	-25.0%	-0.6%	-5.4%	-14.1%
COC(=O)CCNC(=O)c1ccccc1-c1ncc(-c2ccc(C)cc2)o1	/	1.5%	/	/	/	/
CCc1ccc(N(C(=O)Cc2cccs2)C(C(=O)NC2CCCCC2)c2cn(C)nc2C)cc1 (centres undefined)	-8.5%	-0.1%	-0.5%	-6.4%	1.9%	-6.7%
SMILES	rTrxR1 inhibitor	ALOX12 inh	IDH1 R132H inh	TrxR1 substrate	GRP78 ERSR act	Apoferritin bind
Cc1ccc(-n2nc3ccc(NC(=S)NC(=O)/C=C/c4ccco4)cc3n2)cc1	-12.5%	?	2.5%	-4.2%	-2.2%	2.6%
Cc1ccc(CNC(=O)[C@H](C)[C@H]2C[C@]2(C)[C@H](NC(=O)OCc2ccccc2)c2ccccc2)o1	56.2µM*	/	18.6%	-2.4%	-2.4%	0.5%
COc1cc(-c2nc3ccc(C)cn3c2Nc2ccc3c(c2)OCCO3)ccc1O	-10.9%	-29.7%	-4.5%	50.3%[57.1 µM]	-3.1%	-2.3%
CC1(C)CC(=O)C(C(C2=C(O)CC(C)(C)CC2=O)c2ccc(O)c([N+](=O)[O-])c2)=C(O)C1	12.6µM*	-16.5%	-2.9%	-6.7%	-2.0%	-22.9%
C/C(=N\NC(=S)NCc1ccccc1)c1cccs1	46.7%[57.1 µM]	39.8µM*	5.3%	-2.0%[57.1 µM]	5.9%	31.1%
Cc1ccc(N/N=C(\C#N)C(N)=S)cc1C	-21.3%	2µM*	2.4%	-3.3%[57.1 µM]	-0.7%	-8.9%
O=C(c1ccc(Cl)cc1)C(CN1CCCCC1)c1ccccc1 (centres undefined)	25.1µM*	?	3.8%	3.6%	-18.7%	-14.0%
O=C(/C=C/c1ccco1)NCc1ccc(F)cc1	?	31.6µM*	3.0%	7.8%[57.1 µM]	6.3%	-17.4%
Cc1c(OCC(=O)N2CCC(C(=O)O)CC2)ccc2c3c(c(=O)oc12)CCC3	14.1µM*	-9.9%	3.7%	95.3%	-0.5%	-2.9%
O=C(c1ccco1)N1Cc2[nH]cnc2C[C@H]1c1nc(-c2ccc(F)cc2)no1	/	27.3%[176 µM]	/	/	/	/
CCCOC(=O)c1ccc(-c2ccc(C=O)o2)cc1	31.6µM*	-10.1%	6.3%	73.7%	-11.4%	-4.7%
S=c1[nH]nc(COc2ccc3ccccc3c2)o1	-13.7%	39.8µM*	-3.0%	-6.0%	-5.1%	2.5%
O=C(NC1CCCCC1)C(c1ccccc1)N(Cc1ccco1)C(=O)c1csnn1 (centres undefined)	1.2%[57.1 µM]	-27.5%	-4.3%	1.1%[57.1 µM]	-5.3%	1.2%
C/C(=N\N(Cc1ccccc1)c1ccccc1)c1cccnc1	19.8%	?	9.8%	1.4%	-1.0%	-20.2%
OCc1ccccc1CNCc1ccccc1	22.4%	5.4%	-1.9%	11.9%	-4.3%	-10.2%
C=CCNC(=O)NC(=O)CN(C)CC(=O)Nc1ccccc1C(F)(F)F	/	11.8%	/	/	/	/
CCOC(=O)N1CCN(CC(=O)Nc2cc(OCC)ccc2OCC)CC1	-10.2%	1.58µM*	7.6%	-12.2%	-7.5%	-2.5%
